# G9a inh: blocks human histone lysine methyltransferase G9a; Potency, µM (titrated, usually from 102 µM), without a hit: at the highest dose activity, negative = inhibition, actives largely listed as inhibitors; 8.8% of 350,000 active; Q96KQ7; G9a H3K9 monomethylation, AlphaScreen, 2 h; note: potency is the fitted concentration of half-maximal effect; % is set by controls: 0 for no effect and ±100 for the full control effect; nearly all actives have a fitted effect of over 75% in size
# Target sequence (Q96KQ7 913-1193 limits assumed): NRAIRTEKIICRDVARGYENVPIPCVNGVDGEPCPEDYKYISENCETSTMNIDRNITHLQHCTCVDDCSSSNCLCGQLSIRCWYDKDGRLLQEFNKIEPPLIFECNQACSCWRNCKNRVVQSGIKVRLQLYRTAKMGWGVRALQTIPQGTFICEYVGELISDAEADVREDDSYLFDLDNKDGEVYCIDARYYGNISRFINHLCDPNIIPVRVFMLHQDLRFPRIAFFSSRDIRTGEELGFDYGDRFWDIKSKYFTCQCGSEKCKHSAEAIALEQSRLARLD
#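 AlphaScreen read-out: biotin-H3K9 peptide (500 nM) methylation by 20 nM enzyme with 20 uM SAM, 2 h at room temperature after 15 min compound preincubation; anti-monomethyl H3K9 antibody plus donor/acceptor beads, 10 min dark.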
# HP1b chromo inh: blocks HP1-beta chromodomain binding to methylated histone tails. 0.56% of 390,000 active. AID 540317. AlphaScreen HP1-beta / biotin-H3K9me3 peptide binding. P83916. Potency, µM (top dose mostly 114 µM), for the others: top-dose activity change, negative = inhibition, usual class: inhibitors; note: potency is the fitted concentration of half-maximal effect; nearly all actives have a fitted effect of over 70% in size
#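 AlphaScreen: HP1-beta (50 nM) preformed 30 min with biotin-H3(1-18)K9me3 peptide (50 nM) in PBS pH 7.4, 0.01% Tween-20. Compound added for 30 min at RT, then streptavidin donor/nickel chelate acceptor beads (10 ug/mL) for 30 min.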
# BAZ2B inh: blocks human BAZ2B. 4.4% of 360,000 active. AlphaScreen BAZ2B-H3K14Ac peptide displacement. Potency, µM (titrated, usually from 114 µM), for the others: top-dose activity change, negative = inhibition, most hits filed as inhibitors; note: potency is the fitted concentration of half-maximal effect; % is set by controls: 0 for no effect and ±100 for the full control effect; nearly all actives have a fitted effect of over 60% in size
#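 Multi-concentration screen (max 110 uM) measuring displacement of acetylated histone H3 peptide from BAZ2B by AlphaScreen, using 50 nM protein, 50 nM peptide and 10 ug/mL streptavidin donor plus Ni-chelate acceptor beads.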
# L3MBTL1 inh: L3MBTL1 (human) inhibition | 0.66% of 230,000 active | Q9Y468 | AlphaScreen L3MBTL1–H3K9me1 peptide binding | Potency, µM (highest dose often 57.1 µM), for inactives: at the highest dose activity, negative = inhibition, hits mostly inhibitors | AID 485360; note: potency is the fitted concentration of half-maximal effect; % is set by controls: 0 for no effect and ±100 for the full control effect; nearly all actives have a fitted effect of over 60% in size
#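 Displacement of a biotinylated histone H3(1-15) peptide monomethylated at Lys9 (75 nM) from L3MBTL1 (50 nM) was measured by AlphaScreen after a 30 min room-temperature compound incubation; cefsulodin titration served as intraplate control.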
# PI5P4K alpha inh: blocks human PI5P4K alpha kinase activity | PI5P4Kalpha enzyme, ADP-Glo luminescence, 60 min; hits give low values | P48426 | max response, % | 1.2% of 330,000 active; active = max response of -50% or lower; inconclusive = between -30% and -50%; inactive = -30% or higher; note: value at the top dose of about 77 µM; % is set by controls: 0 for no effect and ±100 for the full control effect
# Target sequence (P48426 whole entry, looked up): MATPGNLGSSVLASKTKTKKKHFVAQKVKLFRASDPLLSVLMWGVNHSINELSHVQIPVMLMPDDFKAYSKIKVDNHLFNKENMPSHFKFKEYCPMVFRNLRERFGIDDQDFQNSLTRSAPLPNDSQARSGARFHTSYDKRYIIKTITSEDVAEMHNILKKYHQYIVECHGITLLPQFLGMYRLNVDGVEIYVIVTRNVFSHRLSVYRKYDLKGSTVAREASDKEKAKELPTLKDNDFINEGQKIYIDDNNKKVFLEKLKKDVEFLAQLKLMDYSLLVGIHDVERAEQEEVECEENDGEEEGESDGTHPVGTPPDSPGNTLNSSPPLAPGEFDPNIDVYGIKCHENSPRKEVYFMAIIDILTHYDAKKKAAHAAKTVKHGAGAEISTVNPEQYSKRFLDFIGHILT
#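 Compounds were pin-transferred onto PI5P4Kalpha and substrate in HEPES pH 7.4 buffer with EGTA, CHAPS and 5% DMSO. ATP (5 microM final) started the reaction, which ran 60 minutes at room temperature before ADP-Glo detection.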
# JMJD2A Tudor: JMJD2A Tudor domain (human) inhibition. O75164. AlphaScreen JMJD2A-Tudor / H3K4me3 peptide binding. Potency, µM (series often up to 114 µM), for inactives: at the highest dose activity change, negative = inhibition, most hits filed as inhibitors. 4.4% of 390,000 active; note: potency is the fitted concentration of half-maximal effect; % is set by controls: 0 for no effect and ±100 for the full control effect; nearly all actives have a fitted effect of over 50% in size
# * hit, by the source's call; ? = inconclusive; · = no result given; [ ] = remark or other dose. Shown are actives, neighbours in structure and some others; about 11% of the full set was active somewhere. Unless noted, calls come from the whole dose curve; as a rule, active = well fitted inhibition curve with a large enough effect; inconclusive = small, poorly fitted or top-dose-only effect; inactive = no such curve, though single readings can be large or run the other way.
SMILES,G9a inh,HP1b chromo inh,BAZ2B inh,L3MBTL1 inh,PI5P4K alpha inh,JMJD2A Tudor
COc1cc(NCCCCCCN)c2ncccc2c1OC,·,?,·,·,?,56.2µM*
CNC(=O)C[C@@H](N)C(=O)N[C@@H](C(=O)N[C@@H]1C(=O)N2[C@@H]1SC(C)(C)[C@@H]2C(=O)O)c1ccc(O)cc1,-44.9%[12.7 µM],·,·,·,·,·
COc1ccc(-c2csc(Nc3ccccc3)[n+]2Cc2ccccc2)cc1,15.8µM*,?,·,-6.7%,-3.1,-3.4%
CC(=O)Oc1ccc(C(=O)Nc2cccc(-c3nnc(-c4ccco4)o3)c2)cc1,50.1µM*,17.3%,-29.0%,5.7%,-2.3,-19.7%
COc1ccc(N/C=C\C(=O)c2ccc3ccccc3c2)cc1,?,60.1%,-23.0%,-2.2%,1.5,-10.0%
CCCN1CNc2c(c(=O)[nH]c(=S)n2Cc2ccc(OC)c(OC)c2)C1,·,1.7%,·,·,·,-16.3%
CCOC(=O)/C(C)=N/NC(=O)c1cccc([N+](=O)[O-])c1,2.8%,20.2%,-9.1%,·,7.2,3.0%
CCCCC1=CC2=CC(=O)C(C)(OC(=O)c3cccs3)C(=O)C2=CO1 (stereo unspecified),·,7.1%,·,·,-86.5*,?
Cc1cccc(N(CC(=O)Nc2ccccc2C(F)(F)F)S(=O)(=O)c2ccccc2)c1C,-33.0%[59 µM],20.0%,-2.7%,·,·,-15.9%
COc1ccc(OCCN(C)Cc2ccccc2)cc1,?,10.5%,4.1%,-1.7%,·,-26.5%
COCCNC(=O)CNC(c1ccccc1)c1ccccc1,44.7µM*,·,56.2µM*,·,·,·
CC(C)n1cc(C(N)=S)c(=O)n(Cc2ccccc2)c1=O,50.1µM*,22.7%,-14.5%,·,3.5,-7.8%
CCc1ccc(NC(=O)N(CCN2CCOCC2)C2CCN(C(C)=O)CC2)cc1,-4.0%,7.3%,-0.8%,1.8%,-4.9,-12.8%
Cc1nc(-c2ccc(C)c(N3CCN(C(=O)Nc4ccccc4C(F)(F)F)CC3)c2)no1,4.8%[59 µM],28.4%[57 µM],7.8%,·,·,4.5%
Cc1ccccc1NCC(=O)N/N=C\C=C\c1cccc([N+](=O)[O-])c1,?,-11.0%,?,-14.2%,-4.1,50.1µM*
CCc1ccc2[nH]c(C(=O)Nc3ccc4c(c3)OCO4)cc2c1,22.4µM*,-16.6%,-32.8%,-14.0%,-12.7,?
O=C(Nc1nc2nc(-c3ccccc3)cc(=O)n2[nH]1)c1ccc(F)cc1,15.4%[12.7 µM],29.8%,79.4µM*,-2.8%,·,-10.4%
S=C(c1ccc(-c2ccccc2Cl)o1)N1CCCCC1,?,?,?,?,0.9,?
CCCC(=O)Nc1cc(-c2nnc3c4ccccc4c(C)nn23)ccc1C,-25.0%[59 µM],26.6%,-0.5%,·,·,-14.1%
Cc1nnc(NC(=O)CCS(=O)(=O)c2ccccc2)s1,?,3.3%,-17.6%,·,4.2,-3.5%
Cc1ccc(-c2noc(CNC(=O)c3ccc(C)c(Cl)c3)n2)cc1,4.9%[59 µM],61.8%,6.2%,·,·,1.7%
O=C(NC(=S)Nc1ccc(N2CCCCC2)cc1)c1ccc2c(c1)OCCO2,?,?,10µM*,-0.6%,-1.4,?
Cn1cccc1/C=N/N1CCN(Cc2ccccc2Cl)CC1,28.2µM*,?,35.5µM*,?,-3.5,50.1µM*
CCc1ccc(CNC(=O)c2c(C)oc3ncn(CC(C)C)c(=O)c23)cc1,-6.7%[59 µM],37.1%,7.4%[57.1 µM],·,·,2.9%
O=c1[nH]c(SCc2c(F)cccc2Cl)nc2c1CCCC2,-25.4%[59 µM],18.4%,?,·,·,-28.1%
SMILES,G9a inh,HP1b chromo inh,BAZ2B inh,L3MBTL1 inh,PI5P4K alpha inh,JMJD2A Tudor
N#CCCCN1C(=O)C(O)(CC(=O)c2ccc3c(c2)OCCO3)c2ccccc21 (stereo unspecified),35.5µM*,16.6%,8.4%,9.1%,-9.7,-16.8%
Cc1ccc(Cl)cc1NC(=O)Cn1c(=O)n(C(C)C)c(=O)c2oc3ccccc3c21,3.0%[59 µM],24.1%,-4.9%,·,·,-17.2%
COC(=O)c1ccc(CSc2ccc3nnc(-c4cccnc4)n3n2)o1,25.1µM*,·,-14.9%,-3.6%,·,·
O=C1c2ccccc2C(=O)C1c1ccccn1,-32.6%,32.5%,-16.6%,-0.1%,5.7,-0.7%[11.4 µM]
Cc1ccc(C(=O)CSc2ccccn2)cc1,8.91µM*,24.6%,11.2%,9.9%,1.8,8.3%
COc1ccccc1NC(=O)C1CCCN(c2ncnc3onc(-c4ccc(F)cc4)c23)C1 (stereo unspecified),0.4%[59 µM],-4.0%,0.8%,·,·,-8.0%
COc1cccc(CNC(=O)CSc2nc3ccccc3nc2Cc2ccc(C)cc2)c1OC,5.0%[59 µM],24.0%[57 µM],0.6%,·,·,-4.5%
Cc1nnc(N2C(=O)c3oc4ccccc4c(=O)c3C2c2cccc(OCCC(C)C)c2)s1 (stereo unspecified),-29.6%[59 µM],21.1%,?,·,·,-7.9%
CN(CC(=O)Nc1cccc(F)c1)C(=O)c1cccc2ccccc12,-9.2%[59 µM],20.4%,9.0%,-1.4%,-4.0,-4.5%
CCCCNC(=O)c1cccc(NC(=O)c2nsc3ccccc23)c1,?,13.7%[57 µM],0.1%,·,·,-11.4%
C=CCOc1ccccc1CNc1ccc2[nH]c(=O)[nH]c2c1,28.2µM*,?,56.2µM*,-6.1%,-3.0,?
COc1ccc(C(CNC(=O)Cc2ccc(-c3ccccc3)cc2)N(C)C)cc1 (stereo unspecified),5.7%,-17.5%,-10.7%,·,0.4,-29.7%
O=C(CSc1nc2ccccc2n1CCc1ccccc1)NC1CC1,?,8.6%,-5.5%,1.1%,-7.9,-11.7%
CC(C)=C1C2C=CC1C1C(=O)N(c3ccc4c(c3)OCO4)C(=O)C21 (stereo unspecified),10µM*,55.1%,-5.3%,9.7%,-12.9,-14.1%
O=C(NCCc1ccc(F)cc1)C(=O)NCC(c1ccc2c(c1)OCO2)N1CCOCC1 (stereo unspecified),-18.1%[59 µM],3.4%[57 µM],-18.0%,·,·,-4.5%
CCn1c(CCc2ccccc2)n[nH]c1=S,26.7%[0.501 µM],18.5%,-11.3%,5.6%,-9.9,3.55µM*
COc1ccccc1/C=C1\SC(=S)N(N2C(=O)CCCC2=O)C1=O,20µM*,?,?,-9.3%,9.8,?
NNC(=S)NCc1cccnc1,1.41µM*,9.7%,-0.5%,6.4%,11.7,?
Fc1ccc(CNc2ncnc3c2c(-c2ccccc2)cn3-c2ccccc2)cc1,-8.2%[59 µM],75.1%,26.0%,·,·,-23.0%
COc1ccc(C2C(C(=O)c3ccco3)=C(O)C(=O)N2CCCn2ccnc2)c(OC)c1 (stereo unspecified),50.1µM*,13.1%,56.2µM*,·,4.1,28.2µM*
Cn1ccnc1C(O)c1ccco1 (stereo unspecified),?,-6.9%,4.2%,-9.7%[11.4 µM],·,56.2µM*
COc1cccc(-c2nnc(N)o2)c1,0.8%,21.1%,-1.7%,·,-1.4,-5.8%
COc1ccc(NC(=O)C(NC(=O)/C=C\c2ccc3c(c2)OCO3)c2ccccc2)cc1 (stereo unspecified),-29.4%[59 µM],30.0%,5.0%,·,·,-7.8%
